FUS suppressor = suppressors of FUS proteinopathy in yeast; S. cerevisiae FUS-expressing, growth rescue, OD600, 24 h; Potency, µM (highest dose often 76.6 µM), most hits filed as activators; 390,000 tested, 0.24% active; AID 1347120; note: nearly all actives have a fitted effect of over 55% in size
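Restored growth of FUS-toxic S. cerevisiae, read as 600 nm absorbance after 24 h at 30C in galactose medium (starting OD 0.005). Controls CP55940 and DMSO.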
Abeta rescue = A-beta toxicity reversal in yeast; yeast expressing A-beta42, growth rescue, OD600, 48 h; response scale: 0% DMSO, 100% iron-clioquinol control; Potency, µM (doses to about 46.1 µM), actives largely listed as activators; 410,000 tested, 0.063% active; AID 1347071; note: nearly all actives have a fitted effect of over 55% in size
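Growth rescue measured by 600 nm absorbance after 48 h yeast culture at 30 C with compound. Values normalized between DMSO and an equimolar ferric chloride plus clioquinol control.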
aSyn yeast inh = rescues yeast growth from alpha-synuclein toxicity | Potency, µM (doses to about 46.1 µM), hits mostly activators | Yeast expressing alpha-synuclein, growth rescue, BacTiter-Glo, 24 h | 370,000 tested, 0.14% active; note: nearly all actives have a fitted effect of over 65% in size
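Galactose-induced alpha-syn yeast (OD600=0.02, raffinose-pregrown) + pinned cpd, 24 hr, 30 deg C; growth by BacTiter-Glo luminescence. Growth restoration scores as activation.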
TDP43 rescue = TDP-43 toxicity inhibition in yeast; Potency, µM (series often up to 46.1 µM), usual class: activators; TDP-43 expressing yeast growth rescue, BacTiter-Glo, 24 h; AID 652104; 410,000 tested, 1.8% active; note: nearly all actives have a fitted effect of over 50% in size
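In this qHTS, compounds that restore growth of yeast expressing TDP-43 appear as activators. Cells (OD600=0.02, galactose medium, raffinose-pregrown) are incubated with compound 24 hr at 30 deg C and growth is quantified by BacTiter-Glo.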
Of the large screens only hits and unclear results are named; the others gave an inactive call. Hits are enriched below; roughly 2.1% of the tested compounds scored in any of these assays. Calls come from the whole dose curve; as a rule, active = well fitted curve in the direction sought with a large enough effect; inconclusive = small, poorly fitted or top-dose-only effect, or another doubt; inactive = no such curve, though single readings can be large; an effect the other way counts as inactive or inconclusive.

Cc1ccc(C(=O)NCC(c2ccco2)S(=O)(=O)c2ccc(Cl)cc2)cc1C (stereo unspecified)	none (no result: aSyn yeast inh)
O=C(CSc1ccc(-c2ccc(Cl)cc2)nn1)N1CCCc2ccccc21	TDP43 rescue 20µM (no result: FUS suppressor)
COc1cc2c(cc1OC)C(C(C(=O)N(CCc1ccc(OC)c(OC)c1OC)CCc1ccc(OC)c(OC)c1OC)c1ccccc1)=NCC2 (stereo unspecified)	none (no result: FUS suppressor, Abeta rescue, TDP43 rescue)
COc1ccc(C=C(C(=O)c2ccccc2)C(=O)c2ccccc2)cc1	TDP43 rescue 14µM
Cc1ccccc1C(=O)NNC(=S)NC(=O)c1cccs1	aSyn yeast inh 3.5µM, TDP43 rescue inconclusive
C=CCn1cccc(C(=O)Nc2ccc(Cl)cc2)c1=O	TDP43 rescue 10µM
O=C(Nc1cccc(OC(F)(F)F)c1)c1cccc2c(-c3cccnc3)coc12	FUS suppressor inconclusive, TDP43 rescue 32µM
O=C(Nc1ccc2oc(-c3cccnc3)nc2c1)c1ccc(-c2cccc(OC(F)(F)F)c2)o1	none (no result: aSyn yeast inh)
O=[N+]([O-])c1ccc(OCCCN2CCC(C(O)(c3ccccc3)c3ccccc3)CC2)c(Cl)c1	none (no result: Abeta rescue, aSyn yeast inh, TDP43 rescue)
CN(C)c1ccc(/C=C2\C=Cc3ccccc32)c(Cl)c1	none (no result: FUS suppressor, Abeta rescue, TDP43 rescue)
COC(=O)[C@]12C[C@H](CC(=O)NCc3cccc(C(F)(F)F)c3)C(=O)N(Cc3ccco3)C1=C[C@H](C(C)(C)C)O[C@@H]2C	none (no result: Abeta rescue, aSyn yeast inh, TDP43 rescue)
c1ccc(OCc2nnnn2-c2ccccc2)cc1	none
Cc1cc(/C=N/NC(N)=S)c(C)n1-c1cccc(Cl)c1	Abeta rescue 10µM
CCOc1cc(OCC)cc(C(=O)NC(=S)Nc2cccc(C(F)(F)F)c2)c1	none (no result: FUS suppressor)
CC1(C(=O)NCc2ccccc2)Cc2c(-c3ccc4c(c3)OCO4)ccnc2O1 (stereo unspecified)	TDP43 rescue 18µM
COc1ccc(NC(=O)C2CC(c3c(F)cccc3Cl)=NO2)cc1 (stereo unspecified)	TDP43 rescue 13µM
O=C(CSC1=NNC(c2ccccn2)S1)Nc1ccc(C(F)(F)F)cc1 (stereo unspecified)	Abeta rescue inconclusive, aSyn yeast inh 7.94µM
O=C(CSCC(=O)N1CCCCC1)Nc1nc(-c2ccc(Cl)s2)cs1	TDP43 rescue 20µM
S=C(NCCCc1cnc[nH]1)NCCCN(Cc1ccc(Cl)cc1)c1ncc(Br)cn1	none (no result: FUS suppressor, Abeta rescue, TDP43 rescue)
O=C(O)c1cccc(-c2csc(C(O)c3ccc(F)c(F)c3)n2)c1 (stereo unspecified)	TDP43 rescue inconclusive
CC(C)(C)SCCNC(=O)COc1ccc(Cl)cc1	none
CCOc1ccc(-c2nnc3ccc(SCC(=O)N4CCCCC4)nn23)cc1	none
Cc1onc(-c2c(F)cccc2Cl)c1C(=O)c1ccccc1	Abeta rescue inconclusive

Assay outcomes: PubChem, National Center for Advancing Translational Sciences (NCATS)
